The source of these data is PubChem BioAssay.

Activity calls are given as the source filed them.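 The calls were made as follows, unless noted: active = fluorescence slope higher than the sample average by over 3 SD (cut at about -0.22 in these data, passing the limit was not always enough); inactive = the rest.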

Assay [1] in a line: inhibitors of TNFa-induced NFkB p65 translocation, primary screen, imaging, HUVEC, MLSMR starter and 10KST1 sets (AID 438;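 active = inhibition above 20% together with a positive visual image hit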;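 also: compound added about 3h40 before a 20 min TNFalpha stimulation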;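 as to inhibition: signal is the nuclear over cytoplasmic p65 intensity ratio per well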). The note with it: HUVEC TNFa-induced p65 nuclear translocation; cell count: measured here: nuclei count (cytotoxicity indicator), at 2.08 µM; inhibition: at 2 µM, stronger effect = higher value, 0% TNFa-plus-vehicle, 100% no-TNFa wells.
The nature of assay [2]: reduction of polyQ htt aggregates in cells – imaging, exon1htt(103Q)mCFP cells, high-content imaging, primary screen (AID 483;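 active = visual image review flags a hit and inhibition of aggregation exceeds 20%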;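 also: compound exposure lasted 3 days before fixation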;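 as to nuclei count: percent of the per-plate median nuclei count of sample wells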). The note with it: exon1htt(103Q)mCFP cell line, aggregate imaging, at 2 µM; inhibition of aggregation: stronger effect = higher value; nuclei count: measured here: cell count, toxicity.
Assay [3] in a line: endothelial E-selectin expression blockers – imaging, HUVEC, immunofluorescence, MLSMR starter and 10KST1 sets, primary screen (AID 487;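 active = visually confirmed hit in the image check and inhibition above 20%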;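 as to inhibition: signal is fraction of cell area covered by stained E-selectin grains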;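 as to nuclei count: 100% = median nuclei count of all wells on the same plate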). The note with it: HUVEC TNFalpha-induced E-selectin immunofluorescence imaging, at 2 µM; inhibition: stronger effect = higher value; nuclei count: measured here: cell number, toxicity.
In assay [4] the target is Voltage-gated potassium channel subunit beta-2 (Rattus norvegicus) (UniProt P62483). Kind of assay: inhibitors of rat Kvbeta2 reductase activity – biochemical, NADPH fluorescence, primary screen (AID 622).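 Also: slope of raw intensity against log time taken from 70 to 1610 s.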 The note with it: recombinant KvBeta, 4-cyanobenzaldehyde reduction, at 10 µM, stronger effect = higher value.
For assay [5] the target is unchanged. Nature of the assay: enhancers of rat Kvbeta2 NADPH turnover – biochemical, NADPH fluorescence, primary screen (AID 623;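 active = NADPH fluorescence slope more negative than the mean of all samples by about 3 SD, 99.7% confidence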;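 also: fluorescence intensity change per second fitted from 20 to 320 s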). The note with it: Recombinant KvBeta, NADPH fluorescence decrease slope, 10 min; at 10 µM; stronger effect = lower value.
For assay [6], the target named is Alpha-2C adrenergic receptor (Homo sapiens) (UniProt P18825). Kind of assay: compounds altering alpha2C-coupled GIRK flux – cell-based, HEK293 alpha2C/GIRK1/2, thallium flux, primary screen (AID 624;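 active = fluorescence slope after compound addition differing from the mean of all screened samples at 99.7% confidence, in either direction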;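 also: slope of fluorescence ratio to pre-addition baseline per second over 15 to 24 s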). The note with it: thallium flux BTC fluorescence, at 10 µM, actives lie on both sides.
Assay [7] is described as follows: blockers of RIG-like receptor reporter activation – cell-based, Sendai virus stimulus, luciferase, 10K MLSCN set, TLR/RLR signaling modifier project, primary screen (AID 602276;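 active = inhibition at or above 50% at 10 µM; inactive = inhibition below 50%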;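 also: firefly luciferase from ISG56 promoter only with Renilla not read in this screen; 0% = Sendai virus plus DMSO and 100% = medium plus DMSO without virus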). The note with it: HEK293 RL24 IRF3 luciferase reporter, at 10 µM, stronger effect = higher value.
Assay [8] in a line: TLR3 IRF3 reporter activation blockers – cell-based, poly I:C stimulus, luciferase, 10K MLSCN set, primary screen (AID 602277;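 active = inhibition of the reporter signal at or above 50%; inactive = inhibition below 50%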). The note with it: HEK293-TLR3 RL24 IRF3 luciferase reporter, at 10 µM, stronger effect = higher value. On the technique in general: In a reporter assay the amount or activity of a reporter protein is the signal.

Voltage-gated potassium channel subunit beta-2 (Rattus norvegicus), sequence (P62483 whole entry, looked up): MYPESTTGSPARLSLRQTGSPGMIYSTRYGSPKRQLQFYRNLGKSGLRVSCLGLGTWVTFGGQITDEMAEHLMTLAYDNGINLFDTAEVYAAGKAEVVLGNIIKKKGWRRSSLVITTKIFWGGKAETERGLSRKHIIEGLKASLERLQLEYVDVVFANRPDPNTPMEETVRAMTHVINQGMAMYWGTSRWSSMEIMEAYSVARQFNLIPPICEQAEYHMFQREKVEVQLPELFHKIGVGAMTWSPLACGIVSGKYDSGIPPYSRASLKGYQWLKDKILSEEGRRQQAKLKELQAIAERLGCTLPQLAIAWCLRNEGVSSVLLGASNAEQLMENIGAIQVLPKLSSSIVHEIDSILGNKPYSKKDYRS
Alpha-2C adrenergic receptor (Homo sapiens), sequence (P18825 whole entry, looked up): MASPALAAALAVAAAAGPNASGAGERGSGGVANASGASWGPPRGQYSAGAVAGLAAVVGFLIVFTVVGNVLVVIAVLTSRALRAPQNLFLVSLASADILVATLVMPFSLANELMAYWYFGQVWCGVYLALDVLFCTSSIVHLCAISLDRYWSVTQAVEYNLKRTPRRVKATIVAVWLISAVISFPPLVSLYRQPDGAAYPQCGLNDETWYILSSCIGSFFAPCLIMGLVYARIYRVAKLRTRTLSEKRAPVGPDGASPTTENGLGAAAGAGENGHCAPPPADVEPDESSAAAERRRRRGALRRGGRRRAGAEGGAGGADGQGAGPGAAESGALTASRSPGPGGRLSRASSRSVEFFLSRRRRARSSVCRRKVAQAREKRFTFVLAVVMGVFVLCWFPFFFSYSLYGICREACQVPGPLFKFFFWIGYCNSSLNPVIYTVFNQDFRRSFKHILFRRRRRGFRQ

For the molecule `Cc1c(C(=O)OCCOC(C)C)[nH]c2c1C(=O)CC(c1ccco1)C2` (centres undefined), the cell count in assay [1] came to 482. Besides, the inhibition (as a rule, the change of the read-out against control, counted positive when it falls) in assay [1] is 18% (inactive); in assay [3], -59.6% (inactive); in assay [7] it was 13.8% (inactive); in assay [8], 82.1% (active). For the same molecule, the inhibition of aggregation in assay [2] was -3.7% (inactive). For the same molecule, the nuclei count in assay [2] stood at 5.8%; in assay [3], 83.1%. In assay [4], the fluorescence slope is -0.553 (inactive). Moreover, in assay [5], the NADPH fluorescence slope is -3.5e-05 (inactive). For the same molecule, the slope in assay [6] was 0.00564 (inactive).
Turning to `O=C(CNCC1CCCO1)Nc1ccccc1-n1cccc1` (centres undefined), the cell count in assay [1] stood at 671. Moreover, the inhibition in assay [1] was -11.4% (inactive); in assay [3], -127% (inactive); in assay [7], 2.08% (inactive); in assay [8], 15% (inactive). In addition, the inhibition of aggregation in assay [2] was 1.7% (inactive). In addition, the values for the nuclei count in assay [2] and in assay [3] were 90.8% and 127%, respectively. Moreover, the fluorescence slope in assay [4] was -0.291 (inactive). The NADPH fluorescence slope in assay [5] was -4.7e-05 (inactive). In addition, the slope in assay [6] was 0.00473 (inactive).
In the case of `Cc1cccc(NC(=O)Cn2c(=O)n(C)c3ccccc32)c1`, the cell count in assay [1] was 350. The inhibition was -3.7% (inactive) in assay [1], -17.7% (inactive) in assay [3], 9.53% (inactive) in assay [7] and 9.37% (inactive) in assay [8]. In assay [2], the inhibition of aggregation was 2.6% (inactive). The nuclei count in assay [2] and in assay [3] was 107% throughout. The fluorescence slope in assay [4] is -0.417 (inactive). Also, in assay [5], the NADPH fluorescence slope was 9.1e-06 (inactive). Also, in assay [6], the slope was 0.011 (inactive).
In the case of `O=C(NCc1nnc(SCC(=O)N2CCC(Cc3ccccc3)CC2)o1)c1ccccc1F`, the cell count in assay [1] came to 574. The inhibition in assay [1] is -0.4% (inactive); in assay [3], 5.1% (inactive); in assay [7] it was -4.5% (inactive); in assay [8], 8.45% (inactive). Also, the inhibition of aggregation in assay [2] is 4.4% (inactive). The figures for the nuclei count in assay [2] and in assay [3] were 112% and 110%, respectively. Also, the fluorescence slope in assay [4] is -0.549 (inactive). Moreover, the NADPH fluorescence slope in assay [5] is -5.6e-05 (inactive). Further, the slope in assay [6] was 0.00657 (inactive).
Regarding `O=C(NCC12CC3CC(C1)CC(CNC(=O)N1CCCC1)(C3)C2)N1CCCC1`, the cell count in assay [1] was 633. The inhibition in assay [1] was 2.2% (inactive); in assay [3], -37.7% (inactive); in assay [7], 19.1% (inactive); in assay [8], 22.9% (inactive). Moreover, in assay [2], the inhibition of aggregation was 3.3% (inactive). For the same molecule, the nuclei count in assay [2] amounted to 92.2%; in assay [3], 112%. In addition, the fluorescence slope in assay [4] was -0.463 (inactive). For the same molecule, in assay [5], the NADPH fluorescence slope is -6e-05 (inactive). In assay [6], the slope is 0.00588 (inactive).
Turning to `Cc1nc2ccc(S(=O)(=O)NC(C(=O)NCc3cccs3)C(C)C)cc2s1` (centres undefined), in assay [1], the cell count turned out to be 332. The inhibition in assay [1] is -8.3% (inactive); in assay [3], -28.8% (inactive); in assay [7] it was -5.51% (inactive); in assay [8], 14.4% (inactive). The inhibition of aggregation in assay [2] was 24.4% (inactive). In addition, the nuclei count in assay [2] was determined as 88.7%; in assay [3], 106%. Also, the fluorescence slope in assay [4] is -0.612 (inactive). In addition, the NADPH fluorescence slope in assay [5] is -5.2e-05 (inactive). The slope in assay [6] is 0.00687 (inactive).
Consider `O=S(=O)(Nc1ccc(Cc2ccncc2)cc1)N1CCCC1`, for which the cell count in assay [1] is 848. Also, the inhibition in assay [1] is -3.6% (inactive); in assay [3] it was -102% (inactive); in assay [7], 1.91% (inactive); in assay [8], 2.2% (inactive). For the same molecule, in assay [2], the inhibition of aggregation was -0.2% (inactive). Besides, the nuclei count in assay [2] worked out at 111%; in assay [3] it was 130%. The fluorescence slope in assay [4] is -0.52 (inactive). In addition, the NADPH fluorescence slope in assay [5] is 1.2e-05 (inactive). Also, in assay [6], the slope is 0.00557 (inactive).
Take `CCn1c(=O)cc(OCC(=O)Nc2nc(C)cs2)c2ccccc21`: in assay [1], the cell count was 809. The inhibition in assay [1] is -1.7% (inactive); in assay [3], -54.6% (inactive); in assay [7], 7.74% (inactive); in assay [8], 32.8% (inactive). Besides, the inhibition of aggregation in assay [2] is -24.7% (inactive). In addition, the figures for the nuclei count in assay [2] and in assay [3] were 90.4% and 125%, respectively. Further, the fluorescence slope in assay [4] is -0.525 (inactive). In assay [5], the NADPH fluorescence slope is -3.4e-05 (inactive). In addition, the slope in assay [6] is 0.00615 (inactive).
On to `COc1cc(C(=O)Nc2nc(-c3cccs3)cs2)cc(OC)c1OC`, for which the cell count in assay [1] is 475. Moreover, the inhibition in assay [1] was -4.8% (inactive); in assay [3], -18.4% (inactive); in assay [7], -6.01% (inactive); in assay [8] it was -12% (inactive). Moreover, in assay [2], the inhibition of aggregation was -20.4% (inactive). The nuclei count in assay [2] stood at 98.7%; in assay [3], 106%. Also, the fluorescence slope in assay [4] was -0.507 (inactive). The NADPH fluorescence slope in assay [5] is -6.5e-06 (inactive). In addition, in assay [6], the slope is 0.00722 (inactive).
With `COc1ccc(CCNC(=O)C2CCN(C(=O)N(C)C)CC2)cc1OC`, the cell count in assay [1] was 618. For the same molecule, the inhibition in assay [1] was 0.9% (inactive); in assay [3] it was -74.3% (inactive); in assay [7], 6.71% (inactive); in assay [8] it was -1.45% (inactive). Further, the inhibition of aggregation in assay [2] was 3.5% (inactive). The nuclei count worked out at 44.3% in assay [2] and 106% in assay [3]. For the same molecule, the fluorescence slope in assay [4] was -0.386 (inactive). The NADPH fluorescence slope in assay [5] is -1.9e-05 (inactive). Further, the slope in assay [6] is 0.00486 (inactive).
Regarding `COc1cc(-n2nc(C)c3c2OC(N)=C(C#N)C3c2ccccc2)c(Cl)c(Br)c1O` (centres undefined), the cell count in assay [1] was found to be 490. Also, the inhibition was -1.6% (inactive) in assay [1], -8.7% (inactive) in assay [3], 18.2% (inactive) in assay [7] and 14.7% (inactive) in assay [8]. Further, the inhibition of aggregation in assay [2] was 2.1% (inactive). In addition, the nuclei count was 71.4% in assay [2] and 108% in assay [3]. Besides, the fluorescence slope in assay [4] was -0.397 (inactive). In assay [5], the NADPH fluorescence slope was -3.5e-05 (inactive). For the same molecule, the slope in assay [6] was 0.00309 (inactive).
Consider `CCOc1ccc(C(=O)CN2CCN(S(=O)(=O)c3ccc(OC)cc3)CC2)cc1`, for which the cell count in assay [1] is 599. Further, the inhibition was -2.9% (inactive) in assay [1], -29.2% (inactive) in assay [3], -2.61% (inactive) in assay [7] and 21.2% (inactive) in assay [8]. Further, the inhibition of aggregation in assay [2] is -3.6% (inactive). For the same molecule, the figures for the nuclei count in assay [2] and in assay [3] were 106% and 92.2%, respectively. In addition, the fluorescence slope in assay [4] is -0.391 (inactive). For the same molecule, in assay [5], the NADPH fluorescence slope was -4.7e-05 (inactive). Further, the slope in assay [6] was 0.00338 (inactive).
As to `O=C(NCc1ccc(F)cc1)c1cc2ccccn2n1`, the cell count in assay [1] came out at 589. Besides, the inhibition in assay [1] is 4.4% (inactive); in assay [3], -1% (inactive); in assay [7], 1.23% (inactive); in assay [8] it was -17.7% (inactive). Moreover, the inhibition of aggregation in assay [2] is 6% (inactive). For the same molecule, the nuclei count in assay [2] is 97%; in assay [3], 107%. For the same molecule, in assay [4], the fluorescence slope is -0.601 (inactive). Further, the NADPH fluorescence slope in assay [5] was -3.6e-05 (inactive). In assay [6], the slope is 0.00683 (inactive).
For `CC(C)n1nc(C(=O)Nc2nc3ccc(S(C)(=O)=O)cc3s2)c2ccccc2c1=O`, in assay [1], the cell count came out at 452. The inhibition in assay [1] was -6.8% (inactive); in assay [3], -52.1% (inactive); in assay [7], 18.5% (inactive); in assay [8], 29.9% (inactive). The inhibition of aggregation in assay [2] is -5.5% (inactive). In addition, the nuclei count in assay [2] stood at 35.2%; in assay [3], 117%. Also, the fluorescence slope in assay [4] was -0.265 (inactive). Moreover, the NADPH fluorescence slope in assay [5] was -2.5e-05 (inactive). Besides, the slope in assay [6] is 0.00538 (inactive).
